The results in this text go back to article PMC7862700, “An all-to-all approach to the identification of sequence-specific readers for epigenetic DNA modifications on cytosine”.

Experiment in all cases: DAPPL (digital affinity profiling via proximity ligation, sequencing); 10 mM Tris-HCl pH 7.5, 50 mM NaCl, 1 mM DTT, 4% glycerol, room temperature, 30 min; GST-TFs on glutathione beads, 16-mer random dsDNA library, 0.1% formaldehyde crosslink after washing; high values mean tight binding
Common to all, as to conditions: protein: recombinant; tags: N-terminal GST; dsDNA, one strand shown

For one test, the target named is T1, ERF (Homo sapiens, UniProt P50548 1-548).
T1 sequence: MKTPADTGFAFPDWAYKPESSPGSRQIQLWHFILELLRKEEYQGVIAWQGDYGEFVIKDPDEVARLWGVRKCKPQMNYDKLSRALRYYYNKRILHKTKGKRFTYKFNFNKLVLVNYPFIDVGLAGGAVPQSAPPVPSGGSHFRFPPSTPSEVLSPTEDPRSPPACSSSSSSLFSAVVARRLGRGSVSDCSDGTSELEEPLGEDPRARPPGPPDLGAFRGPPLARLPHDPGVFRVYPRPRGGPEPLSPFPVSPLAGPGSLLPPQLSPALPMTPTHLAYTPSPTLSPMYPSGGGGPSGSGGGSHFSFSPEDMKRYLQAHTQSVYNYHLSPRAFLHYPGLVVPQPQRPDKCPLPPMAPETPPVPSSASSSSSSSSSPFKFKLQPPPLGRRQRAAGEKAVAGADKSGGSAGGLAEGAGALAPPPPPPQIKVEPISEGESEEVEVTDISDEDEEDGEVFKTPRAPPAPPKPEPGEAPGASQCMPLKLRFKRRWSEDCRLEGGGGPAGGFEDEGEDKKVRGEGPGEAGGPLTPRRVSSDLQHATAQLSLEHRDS
In outline: (§1)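 Beads coated with glutathione captured GST-fused human transcription factors that had been expressed in yeast, and the factors were then given DNA barcodes and pooled with a tag-only sample. The pools were incubated with 200 nmole of a random double-stranded 16-mer DNA library in Tris/NaCl/DTT/glycerol buffer for 30 min at room temperature, washed, crosslinked with 0.1% formaldehyde and proximity-ligated with BsaI/T4 ligase at 37 °C for 1 h. PCR amplification and Illumina NextSeq500 sequencing came last. Binding signal is each hexamer's read frequency for a factor divided by its frequency for the tag-only sample.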

A further test concerns the target T2, ETV3L (Homo sapiens, UniProt Q6ZN32 1-361).
T2 sequence: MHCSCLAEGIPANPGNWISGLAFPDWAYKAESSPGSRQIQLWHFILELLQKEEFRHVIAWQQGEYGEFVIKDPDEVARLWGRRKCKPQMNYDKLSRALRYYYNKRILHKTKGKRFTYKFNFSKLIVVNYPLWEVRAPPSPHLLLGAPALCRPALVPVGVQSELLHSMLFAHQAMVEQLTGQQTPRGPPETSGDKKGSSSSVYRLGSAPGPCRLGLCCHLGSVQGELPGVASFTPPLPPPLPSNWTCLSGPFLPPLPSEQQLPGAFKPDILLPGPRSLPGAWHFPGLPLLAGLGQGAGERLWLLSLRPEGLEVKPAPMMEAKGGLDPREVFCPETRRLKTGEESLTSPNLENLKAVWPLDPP
In outline: as §1

The target of the next test is T3, ETS2 (Homo sapiens, UniProt P15036 1-469).
T3 sequence: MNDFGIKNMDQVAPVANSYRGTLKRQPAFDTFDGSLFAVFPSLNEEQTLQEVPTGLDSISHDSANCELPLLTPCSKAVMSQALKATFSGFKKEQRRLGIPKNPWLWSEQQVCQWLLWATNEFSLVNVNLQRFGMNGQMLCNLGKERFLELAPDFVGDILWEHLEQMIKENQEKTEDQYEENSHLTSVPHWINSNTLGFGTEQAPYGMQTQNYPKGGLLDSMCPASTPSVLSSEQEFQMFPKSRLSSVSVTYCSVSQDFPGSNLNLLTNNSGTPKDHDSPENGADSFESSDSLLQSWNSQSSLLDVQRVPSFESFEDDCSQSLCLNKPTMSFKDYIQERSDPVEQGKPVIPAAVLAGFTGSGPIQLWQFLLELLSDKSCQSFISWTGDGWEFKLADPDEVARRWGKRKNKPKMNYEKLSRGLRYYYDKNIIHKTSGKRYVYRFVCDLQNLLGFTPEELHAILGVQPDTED
A digest of the protocol:
as §1

A further test addresses T4, SPDEF (Homo sapiens, UniProt O95238 1-335).
T4 sequence: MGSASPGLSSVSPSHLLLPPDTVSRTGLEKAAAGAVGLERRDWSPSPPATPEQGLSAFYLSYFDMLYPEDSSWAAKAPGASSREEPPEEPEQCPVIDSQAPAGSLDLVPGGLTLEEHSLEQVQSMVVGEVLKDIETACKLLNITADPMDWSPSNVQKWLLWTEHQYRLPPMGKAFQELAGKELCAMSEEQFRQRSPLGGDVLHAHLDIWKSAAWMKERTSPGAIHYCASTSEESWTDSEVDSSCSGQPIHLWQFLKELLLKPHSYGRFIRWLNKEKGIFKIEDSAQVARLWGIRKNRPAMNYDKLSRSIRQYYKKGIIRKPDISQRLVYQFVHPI
A digest of the protocol:
as §1

A further test addresses T5, ETV7 (Homo sapiens, UniProt Q9Y603 1-341).
T5 sequence: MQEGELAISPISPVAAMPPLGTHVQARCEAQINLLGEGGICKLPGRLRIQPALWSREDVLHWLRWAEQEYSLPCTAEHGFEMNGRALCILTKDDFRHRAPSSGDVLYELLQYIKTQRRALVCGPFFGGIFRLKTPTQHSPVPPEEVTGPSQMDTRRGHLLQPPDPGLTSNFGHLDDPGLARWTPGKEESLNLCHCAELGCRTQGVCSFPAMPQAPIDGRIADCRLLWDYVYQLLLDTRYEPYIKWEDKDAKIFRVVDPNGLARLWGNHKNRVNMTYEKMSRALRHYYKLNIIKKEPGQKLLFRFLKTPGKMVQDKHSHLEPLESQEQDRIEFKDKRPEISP
A digest of the protocol: as §1

The target in another test is T6, ELF5 (Homo sapiens, UniProt Q9UKW6-2 1-255).
T6 sequence: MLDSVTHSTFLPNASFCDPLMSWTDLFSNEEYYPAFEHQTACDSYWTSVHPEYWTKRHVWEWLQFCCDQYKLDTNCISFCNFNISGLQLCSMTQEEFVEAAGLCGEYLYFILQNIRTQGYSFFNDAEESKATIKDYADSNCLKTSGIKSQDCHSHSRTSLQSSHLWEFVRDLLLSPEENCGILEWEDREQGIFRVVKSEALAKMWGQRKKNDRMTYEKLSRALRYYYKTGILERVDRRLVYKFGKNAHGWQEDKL
In outline:
as §1

In a further test the target is T7, ETV3 (Homo sapiens, UniProt P41162-2 1-143).
T7 sequence: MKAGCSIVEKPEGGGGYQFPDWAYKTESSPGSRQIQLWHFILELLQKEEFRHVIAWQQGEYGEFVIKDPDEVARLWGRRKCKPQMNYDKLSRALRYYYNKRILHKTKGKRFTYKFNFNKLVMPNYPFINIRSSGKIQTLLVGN
A digest of the protocol: as §1

The target of a further test is ETV6 (Homo sapiens, UniProt P41212 1-452). A digest of the protocol: as §1
Chain of ETV6 (P41212 whole entry): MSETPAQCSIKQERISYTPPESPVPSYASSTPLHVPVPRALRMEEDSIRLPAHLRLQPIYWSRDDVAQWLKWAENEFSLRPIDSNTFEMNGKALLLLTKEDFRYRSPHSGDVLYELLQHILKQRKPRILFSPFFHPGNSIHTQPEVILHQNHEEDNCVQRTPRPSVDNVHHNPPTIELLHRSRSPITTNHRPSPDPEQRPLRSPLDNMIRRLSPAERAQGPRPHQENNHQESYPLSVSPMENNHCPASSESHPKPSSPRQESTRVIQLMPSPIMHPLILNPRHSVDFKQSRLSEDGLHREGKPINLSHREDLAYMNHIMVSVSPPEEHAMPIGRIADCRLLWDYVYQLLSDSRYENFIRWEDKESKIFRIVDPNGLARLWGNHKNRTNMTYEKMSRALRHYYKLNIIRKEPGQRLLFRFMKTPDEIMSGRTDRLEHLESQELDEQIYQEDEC

Take CCCGGC: the binding signal was 1.06 fold enrichment (6-mer frequency, TF over GST control) in the test with ERF; 1.19 fold enrichment (6-mer frequency, TF over GST control) with ETV3L; 1.16 fold enrichment (6-mer frequency, TF over GST control) with ETS2; 1.28 fold enrichment (6-mer frequency, TF over GST control) with SPDEF; 1.13 fold enrichment (6-mer frequency, TF over GST control) with ETV7; 1.14 fold enrichment (6-mer frequency, TF over GST control) with ELF5. Also, the binding signal in the test with ETV3 was 1.27 fold enrichment (6-mer frequency, TF over GST control); with ETV6, 1.22 fold enrichment (6-mer frequency, TF over GST control).

Turning to GAAAAG, the binding signal was 1 fold enrichment (6-mer frequency, TF over GST control) with ERF; 1.09 fold enrichment (6-mer frequency, TF over GST control) in the test with ETV3L; 1.05 fold enrichment (6-mer frequency, TF over GST control) with ETS2; 1.01 fold enrichment (6-mer frequency, TF over GST control) in the test with SPDEF; 1.13 fold enrichment (6-mer frequency, TF over GST control) with ETV7; 1.12 fold enrichment (6-mer frequency, TF over GST control) in the test with ELF5. In addition, the binding signal with ETV6 was 1.18 fold enrichment (6-mer frequency, TF over GST control).

For the sequence TCGAAT, the binding signal with ERF is 1.13 fold enrichment (6-mer frequency, TF over GST control); in the test with ETV3L, 1.09 fold enrichment (6-mer frequency, TF over GST control); in the test with ETS2, 1.06 fold enrichment (6-mer frequency, TF over GST control); in the test with SPDEF, 1.09 fold enrichment (6-mer frequency, TF over GST control); with ETV7 it was 1.23 fold enrichment (6-mer frequency, TF over GST control); in the test with ELF5, 1.02 fold enrichment (6-mer frequency, TF over GST control). In addition, the binding signal with ETV6 is 1.13 fold enrichment (6-mer frequency, TF over GST control).

As to TGTGTT, the binding signal was 1.08 fold enrichment (6-mer frequency, TF over GST control) in the test with ERF; 1.15 fold enrichment (6-mer frequency, TF over GST control) with ETV3L; 1.06 fold enrichment (6-mer frequency, TF over GST control) with ETS2; 1.21 fold enrichment (6-mer frequency, TF over GST control) with SPDEF; 1.19 fold enrichment (6-mer frequency, TF over GST control) with ETV7; 1.11 fold enrichment (6-mer frequency, TF over GST control) with ELF5. In the test with ETV6, the binding signal is 1.08 fold enrichment (6-mer frequency, TF over GST control).

As for GGTATA, the binding signal in the test with ERF was 1.18 fold enrichment (6-mer frequency, TF over GST control); with ETV3L, 1.12 fold enrichment (6-mer frequency, TF over GST control); with ETS2 it was 1.08 fold enrichment (6-mer frequency, TF over GST control); with SPDEF it was 1.12 fold enrichment (6-mer frequency, TF over GST control); with ETV7, 1.13 fold enrichment (6-mer frequency, TF over GST control); in the test with ELF5 it was 1.09 fold enrichment (6-mer frequency, TF over GST control). The binding signal was 1.11 fold enrichment (6-mer frequency, TF over GST control) with ETV3 and 1.03 fold enrichment (6-mer frequency, TF over GST control) in the test with ETV6.

With TTCAGT, the binding signal was 1.09 fold enrichment (6-mer frequency, TF over GST control) with ERF; 1.13 fold enrichment (6-mer frequency, TF over GST control) with ETV3L; 1 fold enrichment (6-mer frequency, TF over GST control) with ETS2; 1.07 fold enrichment (6-mer frequency, TF over GST control) with SPDEF; 1.04 fold enrichment (6-mer frequency, TF over GST control) with ETV7; 1.05 fold enrichment (6-mer frequency, TF over GST control) in the test with ELF5. In addition, the binding signal with ETV6 was 1.06 fold enrichment (6-mer frequency, TF over GST control).

With ATATGT, the binding signal with ERF is 1.25 fold enrichment (6-mer frequency, TF over GST control); in the test with ETV3L, 1.17 fold enrichment (6-mer frequency, TF over GST control); with ETS2, 1.19 fold enrichment (6-mer frequency, TF over GST control); with SPDEF, 1.13 fold enrichment (6-mer frequency, TF over GST control); with ETV7, 1.16 fold enrichment (6-mer frequency, TF over GST control); in the test with ELF5, 1.13 fold enrichment (6-mer frequency, TF over GST control). Moreover, the binding signal in the test with ETV3 was 1.1 fold enrichment (6-mer frequency, TF over GST control); in the test with ETV6 it was 1.07 fold enrichment (6-mer frequency, TF over GST control).

Turning to CACCAC, the binding signal with ERF is 1.14 fold enrichment (6-mer frequency, TF over GST control); in the test with ETV3L, 1.19 fold enrichment (6-mer frequency, TF over GST control); in the test with ETS2, 1.15 fold enrichment (6-mer frequency, TF over GST control); in the test with SPDEF, 1.16 fold enrichment (6-mer frequency, TF over GST control); in the test with ETV7, 1.04 fold enrichment (6-mer frequency, TF over GST control); in the test with ELF5, 1.11 fold enrichment (6-mer frequency, TF over GST control). Besides, the binding signal with ETV3 was 1.11 fold enrichment (6-mer frequency, TF over GST control); with ETV6 it was 1.14 fold enrichment (6-mer frequency, TF over GST control).

Turning to ATACCA, the binding signal with ERF was 1.06 fold enrichment (6-mer frequency, TF over GST control); in the test with ETV3L, 1.08 fold enrichment (6-mer frequency, TF over GST control); with ETS2 it was 1.06 fold enrichment (6-mer frequency, TF over GST control); in the test with SPDEF, 1 fold enrichment (6-mer frequency, TF over GST control); in the test with ETV7, 1.02 fold enrichment (6-mer frequency, TF over GST control); with ELF5, 1.03 fold enrichment (6-mer frequency, TF over GST control). For the same sequence, in the test with ETV6, the binding signal is 1.01 fold enrichment (6-mer frequency, TF over GST control).

For the sequence TTGAAC, the binding signal is 1.16 fold enrichment (6-mer frequency, TF over GST control) in the test with ERF; 1.17 fold enrichment (6-mer frequency, TF over GST control) with ETV3L; 1.17 fold enrichment (6-mer frequency, TF over GST control) with ETS2; 1.06 fold enrichment (6-mer frequency, TF over GST control) in the test with SPDEF; 1.18 fold enrichment (6-mer frequency, TF over GST control) with ETV7; 1.14 fold enrichment (6-mer frequency, TF over GST control) with ETV3. Besides, the binding signal with ETV6 is 1.1 fold enrichment (6-mer frequency, TF over GST control).
